Each structure is given as a SMILES string. “And” between values parts separate entries of the source, which are not always exact repeats. Identical values can stand only once. About 5,700 (36%) of roughly 16,000 compounds were called active. Another 24% or so got no clear call; they are omitted. The list shows a part of the results. A number with no mark means an inactive call. Calls follow the shape of the dose curve; as a rule, active = well fitted curve in the direction sought with a large enough effect; inconclusive = small, poorly fitted or top-dose-only effect, or effect the other way; inactive = no such curve, though single readings can be large or run the other way.
% is scaled to controls: 0 for no effect and ±100 for the full control effect.

Chain of Cytochrome P450 1A2 (Homo sapiens) (P05177 whole entry, looked up): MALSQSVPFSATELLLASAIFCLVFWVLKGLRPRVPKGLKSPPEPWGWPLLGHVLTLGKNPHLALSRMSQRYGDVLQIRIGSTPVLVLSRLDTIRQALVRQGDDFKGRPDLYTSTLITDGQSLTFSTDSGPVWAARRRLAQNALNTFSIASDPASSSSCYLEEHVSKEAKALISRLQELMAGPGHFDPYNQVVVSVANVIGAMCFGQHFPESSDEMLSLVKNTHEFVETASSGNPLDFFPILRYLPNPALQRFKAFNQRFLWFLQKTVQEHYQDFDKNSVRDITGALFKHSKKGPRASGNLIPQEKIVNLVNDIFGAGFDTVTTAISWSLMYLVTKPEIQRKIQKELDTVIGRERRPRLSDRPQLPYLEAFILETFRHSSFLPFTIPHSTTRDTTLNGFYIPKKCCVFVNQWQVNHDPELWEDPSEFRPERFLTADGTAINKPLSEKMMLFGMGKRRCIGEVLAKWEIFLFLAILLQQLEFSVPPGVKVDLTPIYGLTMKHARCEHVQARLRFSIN

The assay concerns the target Cytochrome P450 1A2 (Homo sapiens) (UniProt P05177). The experiment in a line: Cytochrome panel assay with activity outcomes. The following applies: recombinant CYP, pro-luciferin dealkylation, luminescence, p450-cyp1a2; series mostly up to 57.1 µM; activity, negative = inhibition: at the top concentration.
Turning to `COc1ccc(NC(=O)N2CC3(CCN(C(C)=O)CC3)C2)cc1`, the “activity, negative = inhibition” value is -1.08%.

`Cc1ccc(NC(=O)CCC(=O)NNC(=O)c2ccco2)cc1C`: the “activity, negative = inhibition” value is -17.2%. Consider `c1nc(NC2CCNCC2)c2cc(-c3ccoc3)ccc2n1`, for which the AC50 is 25.1 µM (active).

On to `O=C(CCc1ccccc1)Nc1nncs1`, for which the AC50 was 10 µM (active).

Turning to `O=C(NCCCCc1ccccc1)C1CC(c2ccccc2[N+](=O)[O-])=NO1` (stereo not drawn), the AC50 was 2.24 µM (active).

On to `C=CCn1c(-c2cccn(Cc3ccccc3)c2=O)n[nH]c1=S`, for which the “activity, negative = inhibition” value is 8.59%.

As to `COc1ccccc1NC(=O)Cn1cncc1-c1ccc([N+](=O)[O-])cc1`, the “activity, negative = inhibition” value was -23.8%.

With `Cc1cccc[n+]1CC(=O)Nc1ccc([N+](=O)[O-])cc1Cl`, the “activity, negative = inhibition” value was -0.914%.

Turning to `O=C(O)CSc1sc(=S)sc1SCC(=O)O`, the AC50 was 12.6 µM (active).

On to `Cc1noc(C)c1-c1nccc(NCc2ccccc2)n1`, for which the AC50 is 0.794 µM (active).

For `Cn1cccc1C(=O)N1CCC2(CCN(Cc3ccccc3)CC2)CC1`, the “activity, negative = inhibition” value was 10.3%.

`CCNc1ncc2nc(-c3cccs3)c(=O)n(CCC#N)c2n1`: the AC50 is 3.16 µM (active).

Consider `C/C(CCN1CCc2nc(-c3ccccc3)c(-c3ccccc3)cc2C1)=N\O[C@@H](C)c1cn([C@H](CO)Cc2ccccc2)nn1`, for which the activity, negative = inhibition is 1.6% [at 11.4 µM] and -0.819% [at 11.4 µM].

The term AC50 denotes the concentration at which the activity in the assay is half-maximal.

Take `O=C(O)CSCNC(=O)CC12CC3CC(CC(C3)C1)C2`: the “activity, negative = inhibition” value was -1.39%.

Regarding `CCOc1ccc(-c2nnc(-c3ccncc3)o2)cc1`, the AC50 was 2.51 µM (active).

Regarding `FC(F)(F)c1cc(CN2CCCC3(CCNCC3)C2)cc(C(F)(F)F)c1`, the “activity, negative = inhibition” value was -20.7%.

With `CCCN1CC=C2C(C#N)=C(N)C(C#N)(C#N)C(c3cc(OC)ccc3OC)C2C1` (stereo not drawn), the half-maximal activity concentration (AC50) is 31.6 µM (active).

Regarding `Cn1cccc1C(=O)N1CCC2(CCN(C(=O)Nc3ccccc3)CC2)CC1`, the “activity, negative = inhibition” value is -14.1%.

With `CCCCCCC(C)n1cc(C(C)=O)c(=O)[nH]c1=O` (stereo not drawn), the “activity, negative = inhibition” value is -24.8%.

As for `Cc1ccccc1C(=O)NC(C)c1ccc2c(c1)CCCC2` (stereo not drawn), the AC50 is 11.2 µM (active).

Regarding `N#Cc1cccc(-c2nccc(NCc3cccs3)n2)c1`, the AC50 was 0.251 µM (active).

For `COc1ccc(/C=C/c2ccncc2)cc1`, the AC50 is 1.26 µM (active).

Consider `CCOC(=O)c1cc(NC(=O)c2ccc(C)cc2)c(=O)oc1-c1ccccc1`, for which the “activity, negative = inhibition” value was -24.4%.

On to `Cn1cnc2c(NCc3ccccc3)nc(NCCO)nc21`, for which the AC50 is 5.01 µM (active).

Turning to `COc1ccc(OC(=O)c2ccncc2)cc1`, the AC50 was 6.31 µM (active).

Turning to `CCSc1nnc(NC(=O)Cc2ccccc2OC)s1`, the “activity, negative = inhibition” value was -9.79%.

Turning to `O=C(c1ccc(C(F)(F)F)cc1)c1c[nH]c(C(=O)NCCCn2ccnc2)c1`, the AC50 is 2 µM (active).

In the case of `CN(Cc1ccco1)c1ncnc2ccc(-c3cccc(C#N)c3)cc12`, the AC50 is 0.501 µM (active).

Consider `COC(=O)[C@H](Cc1ccccc1)NC(=O)[C@@H](C)CO`, for which the “activity, negative = inhibition” value was -9.35% [at 11.4 µM].

Turning to `O=C(NNC(=O)c1ccccc1)C(=O)N1CCCCC1`, the “activity, negative = inhibition” value was -0.824%.

For `CC(C)C[C@H](NC(=O)[C@@H](O)[C@H](N)Cc1ccccc1)C(=O)O`, the “activity, negative = inhibition” value was -28%.

Take `COCC(=O)N1CCC2(CC1)CCN(C(c1ccccc1)c1ccccc1)CC2`: the “activity, negative = inhibition” value was 5.84%.

In the case of `CCOC(=O)c1[nH]c2cc3c(cc2c1NC(=O)CN1CCc2ccccc2C1)OCO3`, the AC50 was 2.82 µM (active).

Turning to `COc1ccc(-c2cc(C(F)(F)F)nc(N3CCN(C)CC3)n2)cc1OC`, the AC50 was 2.82 µM (active).

In the case of `Cc1ccc(S(=O)(=O)NC(=O)OC23COCN2COC3)cc1`, the activity, negative = inhibition is 7.51% [at 11.4 µM].

In the case of `Nc1nc(Br)c2c(F)cccc2c1-c1ccc(Cl)cc1`, the AC50 is 3.55 µM (active).

In the case of `COC(=O)c1ccc(NC(=S)N2CCN(Cc3cccc(C)c3)CC2)cc1`, the “activity, negative = inhibition” value was -18.6%.

As for `C[C@H]1[C@@H](O)[C@@H](C)\C=C/C=C\C=C/C=C\C=C/C=C\C=C/[C@@H](O[C@H]2O[C@@H](C)[C@@H](O)[C@@H](N)[C@@H]2O)C[C@@H]2O[C@](O)(C[C@@H](O)C[C@@H](O)[C@@H](O)CC[C@@H](O)C[C@@H](O)CC(=O)O[C@H]1C)C[C@@H](O)[C@H]2C(=O)O` (stereo in doubt), the activity, negative = inhibition is -0.696% [at 25.6 µM].

On to `O=S(=O)(CC(O)COc1ccccc1Cl)c1ccccc1` (stereo not drawn), for which the AC50 was 22.4 µM (active).

Turning to `Cc1cc2c(c(=O)o1)[C@@H](O)[C@H]1O[C@@H]1C2=O`, the “activity, negative = inhibition” value is -3.99% [at 11.4 µM].

Consider `COc1ccc(C(=O)NNC(=S)NC(=O)c2ccco2)cc1`, for which the “activity, negative = inhibition” value is -16.2%.

On to `Cc1ccccc1S(=O)(=O)O[C@@H]1NS(=O)(=O)c2ccccc21`, for which the activity, negative = inhibition is 13.5% [at 2.29 µM].

`O=C(NCc1ccco1)c1nc2c(nnn2Cc2cccc(Cl)c2)c(=O)[nH]1`: the “activity, negative = inhibition” value is -10.5%.

In the case of `CC(C)=CCC/C(C)=C/CO/N=C1/C[C@@H](O)[C@@H](O)[C@@H]2[C@@H]3C(=O)N(Cc4ccccc4)C(=O)[C@H]3CC[C@@H]12`, the activity, negative = inhibition was 4.86% [at 11.4 µM].

In the case of `O=C(Nc1ccccc1)N1CC[C@@]2(CCCN(C(=O)c3cnccn3)C2)C1`, the “activity, negative = inhibition” value was -8.64%.

Regarding `CCCC[C@@H]1C[C@H]1C(NC(=O)c1ccco1)c1ccc(Cl)cc1` (stereo partly drawn), the AC50 is 0.794 µM (active).

`COC(=O)C(C)Sc1nc2c(cnn2-c2ccc(C)cc2)c(=O)[nH]1` (stereo not drawn): the AC50 was 2.51 µM (active).

Regarding `C=C(C)[C@H]1CC=C(C)/C(=N/NC(=O)CNc2ccccc2OC)C1`, the AC50 was 15.8 µM (active).
